Results published in the supplement of paper PMC10849652.
The full data set covers some 7,900 targets. This sample favours those with a hit. About 0.6% of all pairs of compound and target were hits. A number with no mark means an inactive call.

Legend:
Test in all cases: log2 fold change, soluble protein after heating vs DMSO (PISA); higher = thermal stabilisation; K562 cells, 10 uM, 30 min; active = over 0.2 and 3.5 SD of the protein, either way, in both replicates (recomputed)
[1] = compound: CC1=C(C=C(C=C1)NC(=O)C2=CC(=CC=C2)C(C)(C)C#N)NC3=CC4=C(C=C3)N=CN(C4=O)C
Procedure, shortened: (§1)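 K562 cells at 2×10^6 cells/mL were exposed to 10 μM compound for 30 min, then aliquots were heated for 3 min across 48°C-58°C, pooled, and extracted in PBS containing 0.5% NP-40 at 4°C. The supernatant after 21,000xg for 90 min was taken as soluble protein and measured by TMTpro 16plex LC-MS/MS with channel sums equalised. Thermal stability is reported relative to control samples, with values from duplicates. Fold changes are given on a log2 scale.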

[2] = compound: CC1=C(C=C(C=C1)NC(=O)C2=CC(=CC=C2)N(C)C)NC(=O)C3=CC=C(C=C3)O
Procedure, shortened: as §1

[3] = compound: CC1=CC=C(C=C1)SC2=C3C=C(SC3=CN=C2)C(=O)N
Procedure, shortened: as §1

[4] = compound: CC1=NC(=CC=C1)C2=C(N=C(N2)C(C)(C)C)C3=CC4=NC=CN=C4C=C3
Procedure, shortened: as §1

Nexturastat A = compound: CCCCN(Cc1ccc(C(=O)NO)cc1)C(=O)Nc1ccccc1 [Nexturastat A]
Procedure, shortened: as §1

vemurafenib = compound: CCCS(=O)(=O)Nc1ccc(F)c(C(=O)c2c[nH]c3ncc(-c4ccc(Cl)cc4)cc23)c1F [vemurafenib]
Procedure, shortened: as §1

[5] = compound: CCCS(=O)(=O)Nc1ccc(F)c(C(=O)c2c[nH]c3ncc(Cl)cc23)c1F
Procedure, shortened: as §1

[6] = compound: CCCc1cc(C)[nH]c(=O)c1CNC(=O)c1cc(-c2ccnc(N3CCN(C)CC3)c2)cc2c1cnn2C(C)C
Procedure, shortened: as §1

givinostat = compound: CCN(CC)Cc1ccc2cc(COC(=O)Nc3ccc(C(=O)NO)cc3)ccc2c1 [givinostat]
Procedure, shortened: as §1

barasertib = compound: CCN(CCCOc1ccc2c(Nc3cc(CC(=O)Nc4cccc(F)c4)[nH]n3)ncnc2c1)CCOP(=O)(O)O [barasertib]
Procedure, shortened: as §1

UniProt Q86W56, sequence (Q86W56 whole entry, looked up): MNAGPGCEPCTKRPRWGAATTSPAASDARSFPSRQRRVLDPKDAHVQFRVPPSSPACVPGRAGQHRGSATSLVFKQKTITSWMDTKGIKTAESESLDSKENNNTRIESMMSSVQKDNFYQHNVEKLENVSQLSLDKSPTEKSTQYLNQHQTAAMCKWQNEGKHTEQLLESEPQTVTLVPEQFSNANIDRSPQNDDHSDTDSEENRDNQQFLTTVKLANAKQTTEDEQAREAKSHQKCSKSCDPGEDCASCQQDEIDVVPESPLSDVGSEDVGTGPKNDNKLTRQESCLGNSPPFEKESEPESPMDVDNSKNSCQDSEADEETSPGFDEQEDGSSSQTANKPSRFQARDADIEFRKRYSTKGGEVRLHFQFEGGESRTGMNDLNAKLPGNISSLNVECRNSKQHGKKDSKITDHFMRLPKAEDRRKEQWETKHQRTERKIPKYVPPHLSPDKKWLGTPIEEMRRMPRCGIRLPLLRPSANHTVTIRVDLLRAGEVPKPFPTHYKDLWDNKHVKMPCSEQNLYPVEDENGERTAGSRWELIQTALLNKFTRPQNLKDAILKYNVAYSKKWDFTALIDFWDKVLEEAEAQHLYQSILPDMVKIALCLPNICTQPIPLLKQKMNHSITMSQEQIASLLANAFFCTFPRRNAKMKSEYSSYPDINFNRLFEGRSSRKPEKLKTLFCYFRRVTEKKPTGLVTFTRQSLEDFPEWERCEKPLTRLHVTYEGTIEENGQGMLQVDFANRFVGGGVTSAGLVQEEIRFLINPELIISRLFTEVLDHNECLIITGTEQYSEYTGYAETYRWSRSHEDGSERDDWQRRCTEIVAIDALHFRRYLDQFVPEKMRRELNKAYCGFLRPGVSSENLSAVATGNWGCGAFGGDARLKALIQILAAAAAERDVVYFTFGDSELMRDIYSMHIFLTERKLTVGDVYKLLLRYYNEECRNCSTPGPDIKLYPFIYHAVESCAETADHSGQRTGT
UniProt P29590, sequence (P29590 whole entry, looked up): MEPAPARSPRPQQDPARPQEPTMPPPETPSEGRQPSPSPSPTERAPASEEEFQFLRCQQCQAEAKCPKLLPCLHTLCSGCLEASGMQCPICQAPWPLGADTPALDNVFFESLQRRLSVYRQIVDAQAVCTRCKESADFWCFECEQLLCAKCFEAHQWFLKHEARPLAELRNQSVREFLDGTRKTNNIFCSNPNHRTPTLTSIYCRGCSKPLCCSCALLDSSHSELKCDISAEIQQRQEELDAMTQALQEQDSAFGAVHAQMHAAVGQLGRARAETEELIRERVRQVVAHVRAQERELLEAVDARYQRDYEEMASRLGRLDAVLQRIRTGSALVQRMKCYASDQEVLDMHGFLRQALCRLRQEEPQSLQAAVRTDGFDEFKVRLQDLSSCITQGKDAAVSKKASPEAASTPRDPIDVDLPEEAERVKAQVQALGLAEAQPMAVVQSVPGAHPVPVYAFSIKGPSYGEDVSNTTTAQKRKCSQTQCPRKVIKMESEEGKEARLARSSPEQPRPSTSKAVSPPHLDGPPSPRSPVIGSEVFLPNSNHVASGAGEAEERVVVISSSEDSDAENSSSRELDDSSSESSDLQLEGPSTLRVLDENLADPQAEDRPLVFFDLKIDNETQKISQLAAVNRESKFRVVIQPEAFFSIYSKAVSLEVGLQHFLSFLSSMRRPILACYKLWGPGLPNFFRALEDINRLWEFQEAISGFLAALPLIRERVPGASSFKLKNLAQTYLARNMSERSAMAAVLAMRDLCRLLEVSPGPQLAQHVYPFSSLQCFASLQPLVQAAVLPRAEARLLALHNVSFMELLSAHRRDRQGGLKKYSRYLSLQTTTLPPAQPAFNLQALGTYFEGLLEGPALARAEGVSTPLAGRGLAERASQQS
UniProt Q8NEB9, sequence (Q8NEB9 whole entry, looked up): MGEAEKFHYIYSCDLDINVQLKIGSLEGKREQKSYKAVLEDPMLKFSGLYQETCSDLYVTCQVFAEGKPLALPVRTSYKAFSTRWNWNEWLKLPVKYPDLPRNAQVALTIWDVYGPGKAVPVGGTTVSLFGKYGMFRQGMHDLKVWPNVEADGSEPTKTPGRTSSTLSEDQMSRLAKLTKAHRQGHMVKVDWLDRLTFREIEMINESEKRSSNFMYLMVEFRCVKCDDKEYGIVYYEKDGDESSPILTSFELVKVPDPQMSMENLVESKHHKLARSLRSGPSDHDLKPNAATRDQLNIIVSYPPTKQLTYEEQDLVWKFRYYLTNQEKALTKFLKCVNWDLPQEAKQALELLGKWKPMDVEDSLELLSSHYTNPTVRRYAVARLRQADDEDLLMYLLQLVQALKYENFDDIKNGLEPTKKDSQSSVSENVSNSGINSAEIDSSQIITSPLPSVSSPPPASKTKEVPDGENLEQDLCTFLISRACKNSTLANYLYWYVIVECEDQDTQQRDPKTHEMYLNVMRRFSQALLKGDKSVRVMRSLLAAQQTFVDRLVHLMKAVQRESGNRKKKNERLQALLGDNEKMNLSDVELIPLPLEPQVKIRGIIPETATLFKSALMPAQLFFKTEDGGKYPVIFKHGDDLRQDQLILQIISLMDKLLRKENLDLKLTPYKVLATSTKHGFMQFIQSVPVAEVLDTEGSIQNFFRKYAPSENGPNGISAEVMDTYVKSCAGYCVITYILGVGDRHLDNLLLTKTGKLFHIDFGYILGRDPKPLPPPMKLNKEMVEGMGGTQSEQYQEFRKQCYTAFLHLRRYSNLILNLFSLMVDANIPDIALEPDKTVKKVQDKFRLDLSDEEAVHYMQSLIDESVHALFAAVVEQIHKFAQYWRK
UniProt P06737, sequence (P06737 whole entry, looked up): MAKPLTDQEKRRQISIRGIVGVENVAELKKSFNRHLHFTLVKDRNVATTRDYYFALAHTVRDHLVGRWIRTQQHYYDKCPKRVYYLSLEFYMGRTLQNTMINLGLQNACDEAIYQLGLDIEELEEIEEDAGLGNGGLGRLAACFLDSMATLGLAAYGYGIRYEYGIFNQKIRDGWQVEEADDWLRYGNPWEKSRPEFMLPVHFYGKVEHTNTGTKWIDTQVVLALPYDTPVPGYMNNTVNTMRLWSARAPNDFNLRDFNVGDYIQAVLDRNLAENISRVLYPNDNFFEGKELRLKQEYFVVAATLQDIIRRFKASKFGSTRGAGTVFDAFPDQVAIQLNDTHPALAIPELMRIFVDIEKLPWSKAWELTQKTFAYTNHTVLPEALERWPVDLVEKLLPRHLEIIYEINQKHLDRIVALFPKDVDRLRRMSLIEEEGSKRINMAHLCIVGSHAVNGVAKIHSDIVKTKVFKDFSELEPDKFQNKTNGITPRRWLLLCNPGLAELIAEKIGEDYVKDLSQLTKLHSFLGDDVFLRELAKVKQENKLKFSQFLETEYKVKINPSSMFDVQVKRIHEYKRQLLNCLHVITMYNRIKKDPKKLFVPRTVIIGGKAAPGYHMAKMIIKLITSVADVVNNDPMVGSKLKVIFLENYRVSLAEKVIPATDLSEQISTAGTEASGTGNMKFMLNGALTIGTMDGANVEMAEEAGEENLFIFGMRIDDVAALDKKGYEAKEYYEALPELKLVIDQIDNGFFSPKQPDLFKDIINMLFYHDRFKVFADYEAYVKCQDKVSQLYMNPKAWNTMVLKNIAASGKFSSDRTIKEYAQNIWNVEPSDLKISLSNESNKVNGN
UniProt P42785, sequence (P42785 whole entry, looked up): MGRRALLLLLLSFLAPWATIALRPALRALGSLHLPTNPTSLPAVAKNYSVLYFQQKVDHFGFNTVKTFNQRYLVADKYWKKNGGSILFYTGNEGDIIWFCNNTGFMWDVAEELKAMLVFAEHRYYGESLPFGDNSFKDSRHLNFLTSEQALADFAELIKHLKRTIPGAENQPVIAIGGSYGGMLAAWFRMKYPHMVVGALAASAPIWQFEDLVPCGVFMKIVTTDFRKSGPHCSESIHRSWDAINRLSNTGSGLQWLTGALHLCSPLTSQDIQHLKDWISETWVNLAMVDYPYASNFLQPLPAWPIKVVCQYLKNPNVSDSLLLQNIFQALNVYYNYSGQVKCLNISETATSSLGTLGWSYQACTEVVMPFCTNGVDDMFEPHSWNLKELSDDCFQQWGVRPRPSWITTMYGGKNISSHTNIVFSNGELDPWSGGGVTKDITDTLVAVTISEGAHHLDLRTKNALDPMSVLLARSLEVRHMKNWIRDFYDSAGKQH
UniProt Q5H8A4, sequence (Q5H8A4 whole entry, looked up): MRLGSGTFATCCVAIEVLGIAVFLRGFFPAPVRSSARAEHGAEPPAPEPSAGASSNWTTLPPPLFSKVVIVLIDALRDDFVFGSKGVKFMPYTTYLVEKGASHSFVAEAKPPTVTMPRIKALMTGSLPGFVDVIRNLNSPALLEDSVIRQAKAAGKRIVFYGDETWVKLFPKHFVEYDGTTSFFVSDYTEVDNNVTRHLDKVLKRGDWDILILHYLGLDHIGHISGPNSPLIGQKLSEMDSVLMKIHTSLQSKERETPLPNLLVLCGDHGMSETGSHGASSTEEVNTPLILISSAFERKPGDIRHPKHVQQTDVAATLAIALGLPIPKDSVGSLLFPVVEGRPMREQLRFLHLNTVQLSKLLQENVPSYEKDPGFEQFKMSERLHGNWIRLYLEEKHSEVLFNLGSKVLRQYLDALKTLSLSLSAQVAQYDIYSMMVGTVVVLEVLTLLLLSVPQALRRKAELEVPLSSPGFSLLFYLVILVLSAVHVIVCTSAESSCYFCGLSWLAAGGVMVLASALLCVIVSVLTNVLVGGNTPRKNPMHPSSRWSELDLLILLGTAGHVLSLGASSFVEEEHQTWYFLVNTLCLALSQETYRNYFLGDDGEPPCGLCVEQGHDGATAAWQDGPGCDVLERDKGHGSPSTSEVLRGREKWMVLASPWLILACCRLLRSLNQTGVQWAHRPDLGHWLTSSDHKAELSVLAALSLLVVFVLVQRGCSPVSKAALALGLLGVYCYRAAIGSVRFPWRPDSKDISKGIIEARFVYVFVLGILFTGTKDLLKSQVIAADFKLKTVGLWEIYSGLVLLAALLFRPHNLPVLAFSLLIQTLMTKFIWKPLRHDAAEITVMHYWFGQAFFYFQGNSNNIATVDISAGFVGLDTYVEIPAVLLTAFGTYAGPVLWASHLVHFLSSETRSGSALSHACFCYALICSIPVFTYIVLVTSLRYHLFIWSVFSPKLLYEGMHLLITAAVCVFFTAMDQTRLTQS

Target | log2 fold change [1] | log2 fold change [2] | log2 fold change [3] | log2 fold change [4] | log2 fold change (Nexturastat A) | log2 fold change (vemurafenib) | log2 fold change [5] | log2 fold change [6] | log2 fold change (givinostat) | log2 fold change (barasertib)
PKN2 (UniProt Q16513) | 0.104 | -0.005 | 0.018 | -0.012 | 0.042 | 0.05 | 0.086 | 0.032 | 0.034 | 0.106
PC (UniProt P11498) | 0.07 | -0.103 | 0.038 | 0.012 | -0.07 | 0 | 0.032 | 0.039 | 0.022 | 0.009
POLR1A (UniProt O95602) | -0.082 | -0.019 | -0.198 | -0.185 | 0.489 (active) | 0.052 | 0.062 | 0.321 | 0.083 | 0.016
PARP1 (UniProt P09874) | 0.116 | -0.149 | 0.071 | 0.107 | -0.13 | 0.112 | 0.145 | 0.555 (active) | 0.045 | 0.122
PRMT8 (UniProt Q9NR22) | 0.285 | -0.033 | 0.097 | 0.016 | -0.125 | 0.028 | 0.156 | -0.009 | -0.043 | 0.031
PARG (UniProt Q86W56) | 0.126 | -0.064 | -0.008 | 0.025 | 0.018 | 0.087 | -0.006 | -0.003 | 0.107 | 0.07
PRKAR1A (UniProt P10644) | 0.15 | -0.051 | 0.059 | -0.103 | 0.053 | -0.028 | -0.085 | 0.203 | 0.055 | -0.01
POLR2I (UniProt P36954) | -0.063 | -0.011 | -0.015 | 0.001 | 0.055 | -0.086 | -0.081 | -0.057 | -0.151 | 0.085
PML (UniProt P29590) | -0.024 | -0.001 | -0.009 | -0.02 | -0.002 | -0.044 | 0.018 | -0.007 | -0.014 | 0.01
PPP1R14A (UniProt Q96A00) | -0.002 | -0.04 | 0.004 | 0.051 | -0.006 | -0.005 | -0.054 | 0.062 | -0.004 | 0.013
PPP2R5C isoform 4 (UniProt Q13362) | -0.016 | 0.004 | 0.014 | -0.064 | 0.016 | 0.074 | -0.004 | -0.027 | -0.001 | 0.057
PUF60 (UniProt Q9UHX1) | 0.046 | -0.018 | 0.043 | 0.022 | -0.003 | 0.034 | 0.14 | 0.009 | 0.022 | 0.025
PDLIM7 (UniProt Q9NR12) | 0.02 | -0.029 | -0.002 | 0.046 | -0.016 | 0.026 | 0.032 | 0.001 | 0.05 | 0.032
PNPLA2 (UniProt Q96AD5) | 0.009 | -0.017 | -0.003 | 0.008 | -0.021 | -0.017 | 0.053 | 0.026 | 0.036 | -0.092
PDCD4 (UniProt Q53EL6) | 0.029 | -0.043 | 0.012 | 0.016 | -0.11 | 0.083 | 0.107 | -0.06 | 0.103 | 0.002
PFAS (UniProt O15067) | -0.056 | -0.119 | 0.172 | 0.002 | -0.081 | 0.032 | -0.003 | -0.039 | 0.05 | 0.061
PSMD13 (UniProt Q9UNM6) | 0.03 | 0.034 | -0.068 | -0.029 | 0.064 | -0.05 | -0.048 | -0.016 | -0.05 | -0.041
PSMC1 (UniProt P62191) | 0.024 | 0.033 | -0.038 | -0.069 | 0.026 | -0.064 | -0.06 | -0.012 | -0.073 | -0.073
PIK3C3 (UniProt Q8NEB9) | 0.003 | 0.015 | -0.046 | -0.085 | 0.54 (active) | -0.001 | 0.02 | -0.051 | 0.088 | -0.015
PYGL (UniProt P06737) | -0.105 | 0.011 | 0.011 | 0.006 | -0.018 | -0.009 | 0.003 | -0.015 | 0.012 | -0.01
PLBD1 (UniProt Q6P4A8) | 0.005 | -0.023 | 0.032 | -0.039 | 0.005 | 0.069 | -0.014 | 0.006 | -0.013 | 0.027
PIGT (UniProt Q969N2) | -0.001 | -0.005 | 0.02 | -0.016 | 0.031 | -0.008 | 0.009 | 0.027 | -0.033 | 0.004
POLR2G (UniProt P62487) | 0.025 | -0.033 | 0.059 | 0.057 | -0.015 | -0.022 | 0.009 | -0.038 | -0.094 | -0.019
POLD3 (UniProt Q15054) | -0.131 | -0.055 | 0.03 | 0.007 | -0.115 | 0.082 | 0.049 | 0.065 | 0.018 | 0.006
PIGG (UniProt Q5H8A4) | 0.016 | -0.003 | 0.004 | -0.007 | 0.018 | 0.359 | -0.019 | -0.045 | 0.001 | 0.001
PRCP (UniProt P42785) | 0 | 0.061 | 0.022 | -0.002 | 0.072 | 0.008 | 0.01 | -0.082 | 0.035 | -0.008
PMM1 (UniProt Q92871) | -0.164 | 0.007 | -0.037 | 0.027 | -0.037 | -0.007 | -0.012 | -0.165 | -0.013 | -0.003
